In PubChem BioAssay (NCI) one finds growth data, which are given here for twelve molecules.

Each structure is given as a SMILES string. About 83,000 compounds went through this panel and 20% of them were active in at least one assay; those are over-represented in the sample as a whole.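 Percent growth is the endpoint: 0 to 100 indicates growth inhibition (40 means 60% inhibition), 0 means no net growth, and negative values indicate cell death.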 Unmarked numbers belong to inactive results. Calls of active or inactive are those of the source. Rule for the calls: active = growth percent below 10; inactive = the rest.

Common to all, as to assay: NCI-60 one-dose screen, 48 h (100 = growth as untreated, 0 = no growth, -100 = all killed)
Conditions in all cases: 10 µM unless noted

Assay [1] has as its system SK-MEL-2 melanoma.
The test system of assay [2] is EKVX NSCLC.
For assay [3], the system named is SN12C renal.
Assay [4] relates to UO-31 renal.
Assay [5] relates to TK-10 renal.
The subject of assay [6] is ACHN renal.
For assay [7], the system named is CAKI-1 renal.
The test system of assay [8] is A498 renal.
Assay [9] relates to CCRF-CEM leukemia.
For assay [10], the system named is MOLT-4 leukemia.

`Cc1ccc(Oc2c(/C=N/NC(=O)Cn3c(=O)sc4ccccc43)c(C)nn2-c2ccccc2)cc1`: the growth is 75.5% in assay [1]; 38% in assay [2]; 29.5% in [3]; 25.8% in assay [4]; 62.4% in assay [5]; 43.2% in [6]. Besides, the growth in [7] was 28.8%; in assay [8], 78.2%; in assay [9], 40.8%; in assay [10] it was 8.72% (active).

As for `COc1ccc2c(c1)C(C)Cc1c(Cl)ncnc1N2C` (stereo not given), the growth was -29.4% (active) in assay [1]; 12.4% in [2]; -0.561% (active) in [3]; 16.9% in [4]; 13% in [5]; 9.12% (active) in assay [6]. The growth in assay [7] was 2.36% (active); in assay [8], -39.3% (active); in [9], 13.8%; in assay [10], 1.59% (active).

As to `O=C(N=c1n(-c2ccccc2)nc2n1CCN2C1=NCCN1C(=O)c1ccc(Cl)cc1)c1ccc(Cl)cc1`, the growth was 83.3% in [1]; 77.1% in assay [2]; 80.8% in [3]; 59.8% in assay [4]; 74.6% in [5]; 59.1% in [6]. Besides, the growth is 75.2% in assay [7], 73.7% in assay [8], 51.4% in assay [9] and 14.5% in [10].

For `C#CCC(C(=O)OCC)C(=O)OCC`, the growth was 107% in assay [1]; 95.1% in [2]; 109% in assay [3]; 85% in [4]; 98.7% in assay [5]; 102% in assay [6]. In addition, the growth is 93.6% in assay [7], 94.6% in assay [8], 104% in assay [9] and 100% in [10].

For `Clc1ccc2nc(-c3ccc(-c4ccc(/C=N/NC5=NCCN5)cc4)s3)cn2c1`, the growth in assay [1] is 110%; in [2] it was 90.8%; in assay [3], 88.6%; in assay [4] it was 72.8%; in assay [5], 123%; in assay [6], 103%. Besides, the growth in [7] was 106%; in [8] it was 76.6%; in assay [9], 76.3%; in assay [10], 79.7%.

With `O=C1Nc2ccccc2/C1=C/C(=O)c1ccc(N2CCOCC2)cc1`, the growth in assay [1] was 99%; in assay [2], 98%; in [3] it was 93.7%; in assay [4], 59.6%; in assay [5], 102%; in assay [6], 72.7%. Further, the growth in [7] is 78.4%; in assay [8], 89.7%; in assay [9], 9.92% (active); in assay [10] it was 47.8%.

Take `Brc1ccc2c(c1)CN(C1CCCCC1)CO2`: the growth is 107% in assay [1]; 101% in [2]; 113% in assay [3]; 78.9% in assay [4]; 111% in [5]; 98.9% in [6]. Further, the growth was 102% in assay [7], 100% in assay [8], 107% in [9] and 99.7% in [10].

For `O=C1NC(=O)C(Cc2ccc(OCc3ccc(-c4cc(F)c(F)c(F)c4)cc3)cc2)S1` (stereo not given), the growth in assay [1] was 94.4%; in [2] it was 80.9%; in assay [3] it was 80.1%; in assay [4] it was 64.5%; in [5], 100%; in [6], 83.9%. Moreover, the growth was 53.9% in [7], 95.5% in assay [8], 80.4% in assay [9] and 76.8% in [10].

For `CC(C)=CC/C=C(/C)[C@H]1CC[C@]2(C)[C@@H]1CC[C@@H]1[C@@]3(C)CCC(=O)NC(C)(C)[C@@H]3CC[C@]12C`, the growth in assay [1] is 3.93% [100 µM] (active); in assay [2], 29.7% [100 µM]; in [3], -81.2% [100 µM] (active); in assay [4], -98.7% [100 µM] (active); in [5], 3.59% [100 µM] (active); in assay [6], -63.5% [100 µM] (active). For the same molecule, the growth in [7] is 6.46% [100 µM] (active); in [8] it was -16.4% [100 µM] (active); in [9], -9.45% [100 µM] (active); in [10], -14.3% [100 µM] (active).

As to `CC(C)CSc1ncnc2nc[nH]c12`, the growth is 107% in assay [1]; 95.3% in assay [2]; 94.7% in assay [3]; 93.9% in assay [4]; 82.4% in assay [5]; 90.3% in [6]. In addition, the growth in [7] was 98.6%; in assay [8], 87.5%; in [9], 86.8%; in assay [10] it was 128%.

On to `C=C(C)[C@@H]1CC[C@]2(C(=O)NCCNCCNC(=O)OC(C)(C)C)CC[C@]3(C)[C@H](CC[C@@H]4[C@@]5(C)CCC(=O)C(C)(C)[C@@H]5CC[C@]43C)[C@@H]12`, for which the growth in assay [1] was 41.7% [100 µM]; in assay [2], 53.5% [100 µM]; in [3], 39.9% [100 µM]; in assay [4], 17.4% [100 µM]; in [5], 54% [100 µM]; in assay [6], 23.5% [100 µM]. Further, the growth in [7] is 18.6% [100 µM]; in [8], 58.7% [100 µM]; in assay [9], 14.9% [100 µM]; in assay [10], 11.7% [100 µM].

Turning to `Cc1cc(N2CCCCCC2)nc(N2CCN(CC(=O)Nc3ccc4c(ccn4Cc4ccccc4)c3)CC2)n1`, the growth in assay [1] is 52.8%; in assay [2] it was 56%; in assay [3] it was 57.1%; in assay [4] it was 27.7%; in assay [5] it was 83.4%; in assay [6] it was 55.1%. For the same molecule, the growth in [7] is 33.3%; in assay [8] it was 8.99% (active); in assay [9], 50.2%; in [10], 41.1%.
